Test [1] has as its target High affinity nerve growth factor receptor (Homo sapiens) (UniProt P04629). The note with it: at 1 µM.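 Further: each value is the mean percent inhibition of TRKA.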
The target in test [2] is BDNF/NT-3 growth factors receptor (Homo sapiens) (UniProt Q16620). The note with it: at 0.1 µM.
Test [3] has the same target. The note with it: at 1 µM.
In test [4] the target is NT-3 growth factor receptor (Homo sapiens) (UniProt Q16288). As to conditions: at 0.1 µM.
For test [5] the target is unchanged. The note with it: at 1 µM.
The target of test [6] is T1, Tyrosine-protein kinase TXK (Homo sapiens) (UniProt P42681).
T1 sequence (whole entry): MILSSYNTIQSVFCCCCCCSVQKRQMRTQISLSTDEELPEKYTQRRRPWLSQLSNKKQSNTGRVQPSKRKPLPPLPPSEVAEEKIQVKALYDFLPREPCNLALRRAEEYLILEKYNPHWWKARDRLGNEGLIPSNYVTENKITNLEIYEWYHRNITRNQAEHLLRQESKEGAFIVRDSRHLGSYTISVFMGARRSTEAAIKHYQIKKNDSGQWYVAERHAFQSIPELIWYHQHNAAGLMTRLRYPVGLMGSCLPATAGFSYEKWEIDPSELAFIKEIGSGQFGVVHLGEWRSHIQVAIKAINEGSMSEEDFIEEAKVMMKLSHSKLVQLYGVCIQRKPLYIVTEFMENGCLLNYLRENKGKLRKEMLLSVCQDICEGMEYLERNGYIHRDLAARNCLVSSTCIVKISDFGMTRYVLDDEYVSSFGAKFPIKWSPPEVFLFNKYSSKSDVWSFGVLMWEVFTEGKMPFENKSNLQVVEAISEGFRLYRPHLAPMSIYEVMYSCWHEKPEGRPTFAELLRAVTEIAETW
As to conditions: at 0.1 µM.

Test [7] has as its target T1, Tyrosine-protein kinase TXK (Homo sapiens). As to conditions: at 1 µM.
The target of test [8] is Non-receptor tyrosine-protein kinase TYK2 (Homo sapiens) (UniProt P29597). The note with it: at 0.1 µM.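 Further: each value is a mean of the inhibition readings.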
Test [9] deals with T2, Dual specificity protein kinase TTK (Homo sapiens) (UniProt P33981).
T2 sequence (whole entry): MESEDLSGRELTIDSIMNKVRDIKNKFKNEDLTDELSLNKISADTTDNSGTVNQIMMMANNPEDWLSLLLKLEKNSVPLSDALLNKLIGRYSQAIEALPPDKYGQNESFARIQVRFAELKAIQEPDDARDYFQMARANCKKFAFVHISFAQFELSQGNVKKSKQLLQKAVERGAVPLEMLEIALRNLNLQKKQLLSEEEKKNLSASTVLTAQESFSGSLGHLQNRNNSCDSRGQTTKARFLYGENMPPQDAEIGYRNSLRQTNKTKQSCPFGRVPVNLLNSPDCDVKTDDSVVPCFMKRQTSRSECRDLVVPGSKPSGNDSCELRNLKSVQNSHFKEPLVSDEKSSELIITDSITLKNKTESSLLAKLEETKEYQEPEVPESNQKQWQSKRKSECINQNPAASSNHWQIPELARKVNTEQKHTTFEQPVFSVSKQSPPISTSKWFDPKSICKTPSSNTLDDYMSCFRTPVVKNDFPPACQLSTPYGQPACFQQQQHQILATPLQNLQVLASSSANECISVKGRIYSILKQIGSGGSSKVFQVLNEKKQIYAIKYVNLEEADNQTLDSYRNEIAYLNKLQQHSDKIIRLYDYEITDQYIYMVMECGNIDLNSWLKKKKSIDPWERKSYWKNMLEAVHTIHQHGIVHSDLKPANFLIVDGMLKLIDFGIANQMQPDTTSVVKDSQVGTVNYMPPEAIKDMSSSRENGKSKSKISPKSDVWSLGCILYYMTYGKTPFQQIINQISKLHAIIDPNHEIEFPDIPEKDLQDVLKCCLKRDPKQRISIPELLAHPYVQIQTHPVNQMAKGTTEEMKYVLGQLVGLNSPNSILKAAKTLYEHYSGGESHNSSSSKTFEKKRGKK
As to conditions: at 1 µM.

Test [10] concerns the target T3, Aurora kinase A (Homo sapiens) (UniProt O14965).
T3 sequence (whole entry): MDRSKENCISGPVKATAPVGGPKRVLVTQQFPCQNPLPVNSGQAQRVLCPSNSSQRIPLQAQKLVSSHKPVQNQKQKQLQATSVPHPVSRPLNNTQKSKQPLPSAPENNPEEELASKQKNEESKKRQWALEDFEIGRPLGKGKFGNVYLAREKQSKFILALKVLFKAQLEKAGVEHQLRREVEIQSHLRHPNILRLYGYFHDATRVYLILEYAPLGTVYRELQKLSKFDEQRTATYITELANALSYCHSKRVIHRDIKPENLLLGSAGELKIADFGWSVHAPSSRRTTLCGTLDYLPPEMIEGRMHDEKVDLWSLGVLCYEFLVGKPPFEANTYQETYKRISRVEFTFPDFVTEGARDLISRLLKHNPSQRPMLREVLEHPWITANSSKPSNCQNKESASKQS
As to conditions: at 0.1 µM.

Test [11] deals with T3, Aurora kinase A (Homo sapiens). The note with it: at 1 µM.
Test [12] has as its target Aurora kinase B (Homo sapiens) (UniProt Q96GD4). The note with it: at 0.1 µM.
Test [13] has the same target. The note with it: at 1 µM.
For test [14], the target named is T4, Aurora kinase C (Homo sapiens) (UniProt Q9UQB9).
T4 sequence (whole entry): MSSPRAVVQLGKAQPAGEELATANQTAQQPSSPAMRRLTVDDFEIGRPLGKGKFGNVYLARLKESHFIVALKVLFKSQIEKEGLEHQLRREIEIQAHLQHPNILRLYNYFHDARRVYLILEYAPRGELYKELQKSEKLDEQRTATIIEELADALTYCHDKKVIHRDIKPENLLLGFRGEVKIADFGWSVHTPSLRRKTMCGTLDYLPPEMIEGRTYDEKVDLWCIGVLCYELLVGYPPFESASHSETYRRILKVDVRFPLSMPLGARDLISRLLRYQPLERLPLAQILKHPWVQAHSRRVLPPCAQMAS
The note with it: at 0.1 µM.

Test [15] deals with T4, Aurora kinase C (Homo sapiens). As to conditions: at 1 µM.
Test [16] concerns the target Serine/threonine-protein kinase 10 (Homo sapiens) (UniProt O94804). As to conditions: at 0.1 µM.
Test [17] shares this target. As to conditions: at 1 µM.
For test [18], the target named is T5, Mitogen-activated protein kinase kinase kinase kinase 2 (Homo sapiens) (UniProt Q12851).
T5 sequence (whole entry): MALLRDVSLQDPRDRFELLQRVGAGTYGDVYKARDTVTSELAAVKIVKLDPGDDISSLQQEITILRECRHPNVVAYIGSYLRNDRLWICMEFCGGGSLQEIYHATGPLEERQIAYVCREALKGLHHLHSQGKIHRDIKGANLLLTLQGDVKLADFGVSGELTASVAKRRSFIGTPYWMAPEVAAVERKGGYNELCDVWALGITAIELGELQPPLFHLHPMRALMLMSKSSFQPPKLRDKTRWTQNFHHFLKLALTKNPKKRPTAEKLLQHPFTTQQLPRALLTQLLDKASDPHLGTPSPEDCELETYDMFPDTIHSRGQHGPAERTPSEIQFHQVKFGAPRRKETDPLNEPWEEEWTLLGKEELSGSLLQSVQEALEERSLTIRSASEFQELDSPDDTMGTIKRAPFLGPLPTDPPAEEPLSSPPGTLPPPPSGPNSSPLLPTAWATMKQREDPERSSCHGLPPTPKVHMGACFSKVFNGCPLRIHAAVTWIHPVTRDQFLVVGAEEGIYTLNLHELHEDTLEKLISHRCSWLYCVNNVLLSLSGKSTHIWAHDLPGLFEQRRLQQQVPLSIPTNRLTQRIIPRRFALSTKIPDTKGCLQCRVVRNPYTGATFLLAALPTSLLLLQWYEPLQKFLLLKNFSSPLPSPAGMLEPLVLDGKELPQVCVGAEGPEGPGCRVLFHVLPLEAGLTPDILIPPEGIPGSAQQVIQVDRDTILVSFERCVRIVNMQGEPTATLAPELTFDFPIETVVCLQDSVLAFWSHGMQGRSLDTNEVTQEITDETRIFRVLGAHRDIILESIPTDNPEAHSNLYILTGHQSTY
The note with it: at 0.1 µM.

Test [19] addresses T5, Mitogen-activated protein kinase kinase kinase kinase 2 (Homo sapiens). As to conditions: at 1 µM.
Test [20] concerns the target Mitogen-activated protein kinase kinase kinase kinase 4 (Homo sapiens) (UniProt O95819). The note with it: at 0.1 µM.

Chain of Mitogen-activated protein kinase kinase kinase kinase 4 (Homo sapiens) (O95819 2-1239 limits assumed): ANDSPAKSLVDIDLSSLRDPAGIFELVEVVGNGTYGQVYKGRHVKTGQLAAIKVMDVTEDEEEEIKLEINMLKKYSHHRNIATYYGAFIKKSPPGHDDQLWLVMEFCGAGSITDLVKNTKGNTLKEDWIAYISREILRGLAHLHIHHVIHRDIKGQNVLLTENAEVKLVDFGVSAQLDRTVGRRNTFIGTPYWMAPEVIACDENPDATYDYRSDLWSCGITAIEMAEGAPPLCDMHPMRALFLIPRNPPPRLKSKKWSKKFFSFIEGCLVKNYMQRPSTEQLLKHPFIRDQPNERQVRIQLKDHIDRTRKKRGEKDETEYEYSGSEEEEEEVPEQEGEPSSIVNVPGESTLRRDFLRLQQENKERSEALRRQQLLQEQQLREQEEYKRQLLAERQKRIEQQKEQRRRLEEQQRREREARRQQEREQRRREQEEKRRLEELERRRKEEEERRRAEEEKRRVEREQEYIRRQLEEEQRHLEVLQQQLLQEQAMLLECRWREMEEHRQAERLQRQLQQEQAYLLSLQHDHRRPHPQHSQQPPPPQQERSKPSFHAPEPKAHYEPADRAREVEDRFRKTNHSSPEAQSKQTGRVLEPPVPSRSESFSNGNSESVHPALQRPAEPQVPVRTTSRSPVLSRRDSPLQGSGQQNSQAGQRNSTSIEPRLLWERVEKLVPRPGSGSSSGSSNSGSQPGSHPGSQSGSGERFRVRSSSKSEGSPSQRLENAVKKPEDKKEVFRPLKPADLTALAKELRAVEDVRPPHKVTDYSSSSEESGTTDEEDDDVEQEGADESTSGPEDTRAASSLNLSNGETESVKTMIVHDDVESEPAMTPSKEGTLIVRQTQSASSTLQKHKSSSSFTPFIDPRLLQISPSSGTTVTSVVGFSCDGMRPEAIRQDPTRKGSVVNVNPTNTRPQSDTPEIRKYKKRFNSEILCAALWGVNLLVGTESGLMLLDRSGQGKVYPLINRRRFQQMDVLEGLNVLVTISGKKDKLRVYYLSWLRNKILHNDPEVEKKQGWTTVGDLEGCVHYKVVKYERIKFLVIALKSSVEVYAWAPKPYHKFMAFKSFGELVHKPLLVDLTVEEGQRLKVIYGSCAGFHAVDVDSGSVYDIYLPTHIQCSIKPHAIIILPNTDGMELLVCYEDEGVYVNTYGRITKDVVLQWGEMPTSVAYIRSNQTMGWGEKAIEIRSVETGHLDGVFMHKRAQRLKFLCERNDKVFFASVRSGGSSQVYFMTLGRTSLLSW
Chain of BDNF/NT-3 growth factors receptor (Homo sapiens) (Q16620 32-822 limits assumed): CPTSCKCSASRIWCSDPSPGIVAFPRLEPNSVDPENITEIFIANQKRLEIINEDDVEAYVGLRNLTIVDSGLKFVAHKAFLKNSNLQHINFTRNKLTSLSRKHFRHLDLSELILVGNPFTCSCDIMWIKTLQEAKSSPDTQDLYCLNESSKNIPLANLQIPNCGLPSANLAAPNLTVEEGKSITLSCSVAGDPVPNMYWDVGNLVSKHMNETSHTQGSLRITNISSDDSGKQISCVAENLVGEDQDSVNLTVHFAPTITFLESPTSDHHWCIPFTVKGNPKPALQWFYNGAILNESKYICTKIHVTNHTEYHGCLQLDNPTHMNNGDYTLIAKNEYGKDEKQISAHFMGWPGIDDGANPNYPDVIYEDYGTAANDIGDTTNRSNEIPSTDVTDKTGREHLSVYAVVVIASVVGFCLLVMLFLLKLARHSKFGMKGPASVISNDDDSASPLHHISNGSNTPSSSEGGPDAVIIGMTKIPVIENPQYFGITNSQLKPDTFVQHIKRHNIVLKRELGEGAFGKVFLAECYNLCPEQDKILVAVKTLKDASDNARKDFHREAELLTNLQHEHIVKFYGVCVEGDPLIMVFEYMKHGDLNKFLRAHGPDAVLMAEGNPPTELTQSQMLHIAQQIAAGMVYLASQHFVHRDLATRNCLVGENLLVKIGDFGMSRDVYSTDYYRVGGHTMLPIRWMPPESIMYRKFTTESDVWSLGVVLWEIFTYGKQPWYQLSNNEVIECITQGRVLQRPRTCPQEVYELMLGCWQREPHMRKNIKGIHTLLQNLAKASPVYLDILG
Chain of Serine/threonine-protein kinase 10 (Homo sapiens) (O94804 whole entry, looked up): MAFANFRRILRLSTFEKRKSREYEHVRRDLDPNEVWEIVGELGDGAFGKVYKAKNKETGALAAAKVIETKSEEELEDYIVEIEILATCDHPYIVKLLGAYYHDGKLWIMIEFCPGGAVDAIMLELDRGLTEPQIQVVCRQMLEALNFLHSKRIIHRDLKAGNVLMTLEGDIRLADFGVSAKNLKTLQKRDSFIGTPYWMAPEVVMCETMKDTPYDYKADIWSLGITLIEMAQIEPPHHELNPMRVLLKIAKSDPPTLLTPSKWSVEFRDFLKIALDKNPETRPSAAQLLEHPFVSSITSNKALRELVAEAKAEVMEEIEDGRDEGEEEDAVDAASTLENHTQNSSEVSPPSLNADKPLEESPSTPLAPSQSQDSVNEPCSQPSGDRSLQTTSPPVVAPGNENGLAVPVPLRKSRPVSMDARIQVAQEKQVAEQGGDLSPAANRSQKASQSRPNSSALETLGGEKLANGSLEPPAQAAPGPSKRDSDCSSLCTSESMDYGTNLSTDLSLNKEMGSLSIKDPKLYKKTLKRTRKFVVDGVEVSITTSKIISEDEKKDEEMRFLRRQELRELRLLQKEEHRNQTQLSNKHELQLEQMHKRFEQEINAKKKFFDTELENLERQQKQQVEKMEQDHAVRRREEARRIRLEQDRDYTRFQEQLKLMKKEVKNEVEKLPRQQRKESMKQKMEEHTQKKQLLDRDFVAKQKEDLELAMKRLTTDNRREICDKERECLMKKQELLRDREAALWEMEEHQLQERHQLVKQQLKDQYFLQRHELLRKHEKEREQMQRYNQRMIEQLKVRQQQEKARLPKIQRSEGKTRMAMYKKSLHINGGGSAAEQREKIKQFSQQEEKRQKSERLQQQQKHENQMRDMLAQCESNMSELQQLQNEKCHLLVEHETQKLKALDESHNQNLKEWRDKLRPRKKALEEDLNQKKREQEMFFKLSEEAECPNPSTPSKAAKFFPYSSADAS
Chain of Non-receptor tyrosine-protein kinase TYK2 (Homo sapiens) (P29597 whole entry): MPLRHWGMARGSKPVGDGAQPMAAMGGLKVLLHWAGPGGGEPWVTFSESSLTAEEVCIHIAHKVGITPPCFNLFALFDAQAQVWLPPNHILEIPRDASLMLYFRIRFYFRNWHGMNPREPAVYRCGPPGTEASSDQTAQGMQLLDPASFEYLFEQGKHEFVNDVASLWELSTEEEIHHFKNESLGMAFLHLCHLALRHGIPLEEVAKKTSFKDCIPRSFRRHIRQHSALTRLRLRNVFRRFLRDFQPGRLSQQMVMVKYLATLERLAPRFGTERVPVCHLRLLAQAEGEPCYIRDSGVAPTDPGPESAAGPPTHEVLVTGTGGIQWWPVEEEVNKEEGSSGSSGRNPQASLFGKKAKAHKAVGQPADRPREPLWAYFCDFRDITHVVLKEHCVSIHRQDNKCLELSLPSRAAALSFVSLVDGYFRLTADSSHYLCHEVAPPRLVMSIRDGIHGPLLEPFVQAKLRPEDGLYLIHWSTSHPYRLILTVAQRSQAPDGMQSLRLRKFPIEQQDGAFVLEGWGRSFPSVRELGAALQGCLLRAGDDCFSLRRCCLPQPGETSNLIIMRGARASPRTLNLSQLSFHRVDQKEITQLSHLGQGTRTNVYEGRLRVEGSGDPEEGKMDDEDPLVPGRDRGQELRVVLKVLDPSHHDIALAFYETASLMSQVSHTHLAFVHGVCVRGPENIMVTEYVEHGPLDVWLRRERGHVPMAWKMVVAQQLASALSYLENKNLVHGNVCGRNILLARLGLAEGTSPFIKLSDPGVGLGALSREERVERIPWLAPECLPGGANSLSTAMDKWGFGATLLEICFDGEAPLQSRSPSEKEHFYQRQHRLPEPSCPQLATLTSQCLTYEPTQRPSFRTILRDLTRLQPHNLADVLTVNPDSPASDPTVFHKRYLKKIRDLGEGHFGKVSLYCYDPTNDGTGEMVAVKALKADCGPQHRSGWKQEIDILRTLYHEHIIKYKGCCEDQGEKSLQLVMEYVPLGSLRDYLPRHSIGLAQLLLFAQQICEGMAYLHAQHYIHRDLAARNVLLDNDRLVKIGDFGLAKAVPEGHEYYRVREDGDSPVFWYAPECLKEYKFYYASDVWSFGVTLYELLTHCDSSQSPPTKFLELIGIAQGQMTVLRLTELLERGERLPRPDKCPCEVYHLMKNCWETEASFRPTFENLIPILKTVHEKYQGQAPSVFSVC
Chain of NT-3 growth factor receptor (Homo sapiens) (Q16288 32-839 limits assumed): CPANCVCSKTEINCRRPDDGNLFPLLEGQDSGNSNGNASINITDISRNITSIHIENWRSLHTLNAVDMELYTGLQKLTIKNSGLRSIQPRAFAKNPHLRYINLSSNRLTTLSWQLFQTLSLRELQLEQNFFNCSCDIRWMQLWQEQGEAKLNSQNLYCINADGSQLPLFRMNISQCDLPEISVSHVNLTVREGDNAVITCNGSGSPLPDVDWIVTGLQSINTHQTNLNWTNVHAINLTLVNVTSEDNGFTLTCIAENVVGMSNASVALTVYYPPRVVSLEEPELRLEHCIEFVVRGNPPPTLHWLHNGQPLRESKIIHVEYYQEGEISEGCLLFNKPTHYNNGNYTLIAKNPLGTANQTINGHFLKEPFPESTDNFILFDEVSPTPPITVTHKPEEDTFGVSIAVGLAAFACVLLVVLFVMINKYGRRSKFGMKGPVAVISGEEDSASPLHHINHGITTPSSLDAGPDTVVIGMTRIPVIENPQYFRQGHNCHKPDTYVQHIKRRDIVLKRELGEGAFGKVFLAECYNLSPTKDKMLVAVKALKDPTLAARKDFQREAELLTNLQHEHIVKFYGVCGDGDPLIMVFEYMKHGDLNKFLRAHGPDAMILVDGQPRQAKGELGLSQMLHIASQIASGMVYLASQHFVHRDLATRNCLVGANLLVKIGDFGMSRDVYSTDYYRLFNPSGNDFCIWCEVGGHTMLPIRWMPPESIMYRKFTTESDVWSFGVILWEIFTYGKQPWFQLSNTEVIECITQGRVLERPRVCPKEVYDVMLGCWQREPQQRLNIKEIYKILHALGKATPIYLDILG

Consider `CS(=O)(=O)Nc1ccc(-c2cc(-c3ccccc3)cc(C(N)=O)c2N)cc1`, for which the inhibition in [1] was 3.74%; in [2], 1.96%; in test [3], 2.61%; in test [4], 1.09%; in [5] it was 0.08%; in test [6] it was 0.48%. In addition, the inhibition in [7] was 2.13%; in test [8], -1.8%; in test [9], 3.01%; in test [10], 1.29%; in [11], 1.71%; in test [12] it was 1.93%. The inhibition in test [13] is 5.23%; in test [14], 0.13%; in [15], 4.66%; in test [16], 2.01%; in test [17] it was 4.84%; in test [18], -1.83%. Besides, the inhibition in [19] stood at 1.34%; in test [20] it was 3.1%.

For the compound `CN1CCC(n2cnc(-c3ccc(F)cc3)c2-c2ccnc(NCCO)n2)CC1`, the inhibition was determined as 2.02% in test [1]; 2.35% in [2]; 6.67% in test [3]; 4.76% in test [4]; 5.91% in [5]; 2.5% in [6]. Also, the inhibition is 2.52% in test [7]; -3.21% in [8]; 2.05% in test [9]; 1.7% in [10]; 9.26% in [11]; 4.23% in test [12]. The inhibition in [13] is 4.96%; in test [14], 1.22%; in test [15] it was -3.16%; in test [16] it was 4.56%; in [17], 8.57%; in [18] it was 1.01%. For the same compound, the inhibition in [19] was determined as 1.59%; in [20] it was 7.52%.

As to `CS(=O)(=O)CCNCc1ccoc1-c1ccc2ncnc(Nc3ccc(OCc4ccccc4)cc3)c2c1`, the inhibition in test [1] worked out at 1.88%; in test [2] it was 1.72%; in [3], 4.41%; in test [4], 2.02%; in [5], 1.74%; in test [6] it was 0.41%. Besides, the inhibition in test [7] was determined as 1.96%; in test [8], 1.14%; in test [9] it was 5.58%; in [10], 3.55%; in [11], 5.63%; in [12], 0.11%. The inhibition in test [13] is 8.33%; in test [14], 3.25%; in test [15] it was 9.46%; in test [16], -0.07%; in test [17], 3.99%; in [18], 1.72%. Besides, the inhibition came out at 1.42% in test [19] and 0.34% in [20].

On to `NC(=O)c1ccc2c(-c3ccnc(NCCCO)n3)c(-c3ccc(F)cc3)nn2c1`, for which the inhibition was 2.24% in [1]; 3.11% in test [2]; 2.83% in [3]; 3.99% in test [4]; 2.98% in [5]; 9.73% in test [6]. Further, the inhibition in [7] is 38.4%; in test [8], -3.98%; in test [9] it was 12.1%; in test [10] it was 1.36%; in [11], 3.29%; in [12] it was 2.54%. The inhibition came to 0.26% in test [13]; 0.74% in test [14]; 6.84% in test [15]; 5.04% in test [16]; 12.3% in test [17]; 1.47% in test [18]. For the same compound, the inhibition in [19] came out at 7.29%; in [20], 9.85%.

The values above are taken from ChEMBL document CHEMBL1961873, “Compounds: GSK PKIS; Assays: Nanosyn kinase panel” (2012).
